Assay outcomes as filed in PubChem.
A selection: hits, their analogues and other compounds. The true share with any hit is near 5.3%.
PNC inhibitor: High Content Assay for Compounds that inhibit the Assembly of the Perinucleolar Compartment; PC3M PTB-GFP, PNC prevalence imaging, 16 h; stronger effect = lower value; activity change (PNC), negative = inhibition, % at 10 µM; hit rate 3.1% among 140,000; AID 2417, 2010;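 active = readout at or below -70, meaning at least 70% loss of cells showing the perinucleolar compartment, a nuclear body marking cancer cells; inconclusive = readout between -30 and a set limit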;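 note: plate controls were DMSO wells for no effect and camptothecin positive control wells for full effect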
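Compounds are pinned in duplicate onto adhered PC3M cells stably expressing GFP-tagged PTB and incubated 16 h at 37 C. Cells are then fixed, nuclei stained with Hoechst, and PNC-positive cells counted.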
HPGD block: qHTS Assay for Inhibitors of HPGD (15-Hydroxyprostaglandin Dehydrogenase); 15-hydroxyprostaglandin dehydrogenase [NAD(+)] (Homo sapiens), P15428; purified HPGD, NADH fluorescence kinetic, PGE2 substrate; hit rate 4.3% among 150,000; Potency, µM, without a hit: at the top dose activity change, negative = inhibition, actives largely listed as inhibitors; active = well fitted inhibition curve with a large enough effect, not every such curve was filed as active; inconclusive = small, poorly fitted or top-dose-only effect, or another doubt; inactive = no such curve, though single readings can be large or run the other way; note: potency is the fitted concentration of half-maximal effect
Target sequence (P15428 whole entry, looked up): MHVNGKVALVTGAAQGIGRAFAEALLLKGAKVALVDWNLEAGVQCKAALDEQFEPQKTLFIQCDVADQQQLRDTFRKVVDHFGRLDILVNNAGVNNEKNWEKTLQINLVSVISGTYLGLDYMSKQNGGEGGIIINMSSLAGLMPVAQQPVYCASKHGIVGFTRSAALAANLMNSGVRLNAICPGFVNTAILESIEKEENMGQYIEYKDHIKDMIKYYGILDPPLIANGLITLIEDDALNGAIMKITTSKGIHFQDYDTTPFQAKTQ
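20 nM HPGD preincubated 15 min at room temperature with compound in 50 mM Tris-HCl pH 8, 0.01% Tween 20. Started with 1 mM NAD+ and 30 uM prostaglandin E2; NADH fluorescence (360/450 nm) read 5 times over 30-s intervals, last minus first.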
ALOX12 inhib: qHTS Assay for Inhibitors of 12-hLO (12-human lipoxygenase) | Potency, µM (highest dose often 57.1 µM), without a hit: at the top dose activity change, negative = inhibition, usual class: inhibitors | hit rate 0.12% among 150,000 | purified 12-hLO, xylenol orange hydroperoxide absorbance | Polyunsaturated fatty acid lipoxygenase ALOX12 (Homo sapiens), P18054; note: potency is the fitted concentration of half-maximal effect; nearly all actives have a fitted effect of over 55% in size
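Xylenol orange chromogenic assay: hydroperoxide from 12hLO oxidises Fe(II), giving red-shifted Fe(III)-XO absorbance. Conditions: 150 nM enzyme, 40 uM arachidonic acid, 25 mM Hepes pH 7.0, 0.01% Triton X-100, 30 min, room temperature.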
15-hLO-2 inh: qHTS Assay for Inhibitors of 15-hLO-2 (15-human lipoxygenase 2). hit rate 0.56% among 110,000. Potency, µM (highest dose often 57.1 µM), without a hit: at the highest dose activity change, negative = inhibition, actives largely listed as inhibitors. AID 881, 2007. Polyunsaturated fatty acid lipoxygenase ALOX15B (Homo sapiens), O15296. purified 15hLO-2, xylenol orange hydroperoxide absorbance; note: potency is the fitted concentration of half-maximal effect; nearly all actives have a fitted effect of over 60% in size
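Read-out: hydroperoxide product oxidises ferrous iron, measured as xylenol orange complex via the 573-to-405 nm absorbance ratio after 30 min. Reaction: 50 nM enzyme, 15 min compound preincubation, 45 uM arachidonic acid, 90 min RT, Hepes pH 7.5 with Triton X-100.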
IMPase Li inh: qHTS Assay for Identifying the Cell-Membrane Permeable IMPase Inhibitors: Potentiation with Lithium | CHO-M1 cells, IP1 TR-FRET (IP-One), carbachol + lithium | Potency, µM (highest dose often 59.4 µM), for the others: at the highest dose activity, negative = IMPase inhibition, actives largely listed as inhibitors | hit rate 0.35% among 210,000;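 note: IP1 builds up when IMPase is blocked and the TR-FRET signal falls; potency is the fitted concentration of half-maximal effect; plate controls were basal vehicle for no effect and high inhibitor control for full effect; nearly all actives have a fitted effect of over 50% in size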
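CHO cells stably expressing M1 receptor (2000/well, cultured 16–30 h) treated 30 min at 37C with compound plus low lithium. Cytosolic IP1 by TR-FRET (665/620 ratio and 620 channel) after 10 min lysis; AC50 by Hill fit.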
IMPase cell inh: qHTS Assay for Identifying the Cell-Membrane Permeable IMPase Inhibitors | 120,000 tested, under 10 active | AID 901, 2007 | inhibition (IP1 accumulation), % at 46.1 µM | Inositol monophosphatase 1 (Rattus norvegicus), P97697 | CHO-M1 cells, IP1 accumulation, HTRF TR-FRET ratio; active = well fitted curve in the direction sought with a large enough effect in the signal ratio, not every such curve was filed as active; inconclusive = small, poorly fitted or top-dose-only effect, or a change in a side signal; inactive = no such curve, though single readings can be large or run the other way; the % refers to the signal ratio;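 note: cells stimulated with carbachol in lithium chloride buffer; plate controls were DMSO basal wells for no effect and reference inhibitor wells for full effect; higher means more IMPase inhibition seen as more IP1 and lower FRET ratio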
Target sequence (P97697 whole entry, looked up): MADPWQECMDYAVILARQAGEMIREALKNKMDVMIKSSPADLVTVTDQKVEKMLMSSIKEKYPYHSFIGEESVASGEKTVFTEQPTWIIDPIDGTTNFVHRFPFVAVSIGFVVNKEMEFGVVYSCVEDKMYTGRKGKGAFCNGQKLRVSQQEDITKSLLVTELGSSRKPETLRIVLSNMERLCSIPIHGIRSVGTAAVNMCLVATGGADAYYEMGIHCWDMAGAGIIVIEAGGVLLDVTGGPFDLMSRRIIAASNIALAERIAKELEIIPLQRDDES
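CHO-M1, 2000 cells/well, cultured 16–30 h; cpd up to 46 uM; carbachol (50 uM solution, stimulation buffer w/ 50 mM LiCl, pH 7.4), 30 min 37C; IP-One TR-FRET, 10 min RT; Ex 320/Em 665, 620; Hill-fit AC50.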
The depositor's hits bear a star; ? = inconclusive; . = no result given; [ ] = dose if it differs, or a comment. Unless noted, calls come from the whole dose curve; as a rule, active = well fitted curve in the direction sought with a large enough effect; inconclusive = small, poorly fitted or top-dose-only effect, or another doubt; inactive = no such curve, though single readings can be large; an effect the other way counts as inactive or inconclusive. Unless noted, % is set by controls: 0 for no effect and ±100 for the full control effect.

SMILES	PNC inhibitor	HPGD block	ALOX12 inhib	15-hLO-2 inh	IMPase Li inh	IMPase cell inh
COc1cccc2c1C(=O)c1c(O)c3c(c(O)c1C2=O)C[C@@](O)(C(=O)CO)C[C@@H]3O[C@H]1C[C@H](N)[C@H](O)[C@H](C)O1	-115*	-14%	-3%	21%	36%	.
CN(C)Cc1ccccc1Sc1ccc(Br)cc1	?	-4%	2%	.	13%	.
COc1ccc(Nc2nc(-c3cccc([N+](=O)[O-])c3)nc3ccccc23)cc1	?	-29%	0%	.	5%	.
COc1ccc(-c2oc3ncn4nc(COc5ccccc5C)nc4c3c2-c2ccc(OC)cc2)cc1	.	.	.	.	.	2
O=C1COc2ccc(N3C(=O)C=CC3=O)cc2N1	.	.	.	.	38%	.
Cn1c(=O)c(CCc2ccccc2)nc2cnc(Oc3ccccc3)nc21	.	-16%	-2%	4%	3%	.
CCOC(=O)c1ccc(NC2=CC(=O)CC(c3ccco3)C2)cc1 (configuration not stated)	.	.	.	.	10%	.
C=C(C)CSc1nc2nc(C)c(Br)cc2[nH]1	28	14µM*	8%	-5%	22%[38.3 µM]	7
COc1ccc2c(c1)O[C@@H](c1ccc3c(c1)OCO3)[C@H](OC(=O)NCCOc1ccccc1)C2=O	.	-5%	.	.	13%	.
Cc1sc2cc(-c3cccc([N+](=O)[O-])c3)c(-c3cccc([N+](=O)[O-])c3)c[n+]2c1C	?	-4%	-1%	.	27%	.
CC(C)(C)C1CCc2c(sc(NC(=O)c3ccco3)c2C(N)=O)C1 (configuration not stated)	-20	?	3%	.	5.6µM*	?
COC(=O)c1sccc1NC(=S)Nc1ccc(F)cc1F	.	.	.	.	6%	.
COc1cc(OC)cc(C(=O)Nc2nnc(NC(=S)Nc3ccccc3)s2)c1	-100*	-20%	-4%	.	5%	.
COC(=O)C1C(=O)C2=C(CC1C)NC(C)=C(C(=O)OC1CCCCC1)C2c1ccc(N(C)C)cc1 (configuration not stated)	-100*	-16%	-9%	.	4%	-7
CN1CCN(C(=O)c2ccc(CSc3nc4ccncc4n3Cc3ccc(F)cc3)cc2)CC1	30	16µM*	2%	.	8%	.
COC(=O)C1=C(C)NC(=S)NC1c1ccco1 (configuration not stated)	.	.	.	.	3%	.
CC(Nc1nc2ncn(Cc3ccccc3)c2c(=O)[nH]1)C(=O)O (configuration not stated)	?	28µM*	3%	6%	8%[38.3 µM]	-1
CCOC(=O)c1ccc2c(c1)nc(SCC(=O)N1CCCCC1)n2CC	-11	5µM*	1%	0%	?	1
CC1CCN(c2ccc(/C=N\Nc3nncn3N)cc2[N+](=O)[O-])CC1	-116*	-9%	-2%	.	3%	.
CC1Cc2cc(/C(O)=C3/C(=O)C(=O)N(CCN4CCOCC4)C3c3cccc(Cl)c3)ccc2O1 (configuration not stated)	?	28µM*	-2%	-6%	6.3µM*	?
Cn1c2ccccc2c2ncn(CCN3CCOCC3)c(=O)c21	-87*	.	-1%	-2%	.	8
CC1CCCN(c2ccc([N+](=O)[O-])cc2C(=O)c2ccccc2)C1 (configuration not stated)	-100*	-11%	-4%	.	10%	.
O=C(NCc1ccco1)C12CN(Cc3ccccc3)CC1C(c1cccc([N+](=O)[O-])c1)=NO2 (configuration not stated)	-86*	-9%	-2%	-15%	21%[38.3 µM]	3
C/C(=C\C(=O)c1cccnc1)Nc1ccc(O)cc1	5	16µM*	27%	0%	4%[38.3 µM]	-5
COc1ccc(OC)c2sc(N3CCc4ccccc4C3)nc12	.	.	.	.	5%	.
SMILES	PNC inhibitor	HPGD block	ALOX12 inhib	15-hLO-2 inh	IMPase Li inh	IMPase cell inh
COc1ccc(NC(=O)Cn2cc(S(=O)(=O)Cc3ccccc3)c3ccccc32)c(OC)c1	16	-5%	-6%	.	8%	-1
Cc1nc(NC2CCCCC2)c2nc(-c3ccccc3)n(CC3CCN(C)CC3)c2n1	.	?	-7%	45%	-8%	.
CCCC(=O)Nc1ccccc1-c1nnn(CC(=O)Nc2ccc(OC)cc2)n1	-81*	-5%	2%	-6%	23%[38.3 µM]	-1
Cc1cccc2cc(C#N)c(SCC(=O)N3CCC(C)CC3)nc12	-24	?	-5%	-11%	-3%[38.3 µM]	-2
CC(C)(C)CN1CCNC(=O)C1CC(=O)NCCc1ccccc1F (configuration not stated)	.	.	.	.	5%	.
CCN(C(=O)CCc1nc(-c2ccc(OC)cc2)no1)c1cc(OC)ccc1OC	1	14µM*	-4%	4%	53%[38.3 µM]	6
COc1ccc(Cn2c(-c3ccc(Br)cc3)c[n+]3ccccc23)cc1	12	-2%	-1%	.	16%	12
O=C(NNc1nc2cc3c(cc2s1)OCCO3)c1ccccc1	.	.	.	.	8%	.
CCOC(=O)N1CCC(N(CCOC)C(=O)Nc2ccc(CC)cc2)CC1	-2	1%	-8%	-1%	34%[38.3 µM]	?
CCCCC(=O)N(Cc1nc2sc(C)c(C)c2c(=O)[nH]1)C1CCCC1	.	.	.	.	8%	.
Fc1cccc(Cl)c1/C=N/Nc1ccccn1	.	.	.	.	13%	.
O=C(COC(=O)c1ccc2c(c1)S(=O)(=O)N=C1CCCCCN12)NCCc1ccc(F)cc1	.	.	.	.	4%	.
CC1O[C@@H](O[C@@H]2C(O)C[C@H](O[C@@H]3C(O)C[C@@H](OC4CC[C@@]5(C)C6CC(O)[C@@]7(C)C(C8=CC(=O)OC8)CC[C@@]7(O)C6CC[C@@H]5C4)OC3C)OC2C)CC(O)[C@H]1O (some centres not stated)	.	-12%	0%	6%	3%	.
CNC(=O)c1sc(-c2cccnc2)nc1C	56	-12%	7%	3%	0%[38.3 µM]	2
Cc1ccc(OCC2Cn3c(nc4c3c(=O)[nH]c(=O)n4C)O2)cc1 (configuration not stated)	-103*	-6%	0%	5%	0%	6
CC(=O)n1nc(-c2ccco2)nc1SCc1ccccc1	-7	13µM*	-1%	.	1%	-2
O=C(O)c1cnc(-c2ccccc2)nc1Sc1ccc(Cl)cc1	0	-2%	4%	-16%	-8%[38.3 µM]	0
CCc1nnc(NC(=O)CSc2nnc(-c3ccc(NS(=O)(=O)c4ccccc4)cc3)o2)s1	-26	14µM*	-4%	.	4%	-3
COCCn1nnnc1CN1CCC(NC(=O)c2ccc(Br)cc2)CC1	-100*	-11%	1%	.	6%	11
CCOc1ccc(/C(O)=C2/C(=O)C(=O)N(CCOCCO)C2c2ccccn2)cc1 (configuration not stated)	21	-19%	-4%	-9%	8.9µM*	?
O=C(O)CCSc1ncnc2nc[nH]c12	.	-3%	-3%[11.4 µM]	-3%[11.4 µM]	-7%	.
